# Screening results as filed in PubChem BioAssay.
# LDHA block – blocks human lactate dehydrogenase A; P00338; hit rate 0.15% among 480,000; purified LDHA, NADH/diaphorase-resazurin fluorescence; hits give low values; activity change, % (values are at about 110 or 230 µM); in the data active = activity change below about -30%; inconclusive = mostly about -25% to -30%;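 also: plate controls were DMSO wells for no effect and wells without enzyme for full effect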
#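 Human LDH5 (2 nM) was incubated with 0.06 mM NADH and 0.2 mM pyruvate for 5 min at room temperature in Tris pH 7.4. Remaining NADH was coupled through diaphorase/resazurin, and resorufin fluorescence was read at 0 and 20 min.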
# TDP1 cell noCPT – qHTS for Inhibitors of human tyrosyl-DNA phosphodiesterase 1 (TDP1): qHTS in cells in absence of CPT; DT40 Tdp1-/- hTDP1 cells, no CPT, ATP luminescence, 48 h; Potency, µM (titrated, usually from 46.2 µM), for the others: at the top dose activity change, negative = growth inhibition, actives largely listed as inhibitors; hit rate 15% among 420,000; also: potency is read from the fitted curve at half-maximal effect; nearly all actives have a fitted effect of over 55% in size
#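 No-CPT arm: Tdp1-/-;hTDP1 DT40 cells (400/well) plus compounds, incubated ≥48 hr at 37 °C. Readout CellTiter-Glo luminescence.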
# Gal4-VP16 FLuc – inhibits Gal4-VP16 luciferase reporter, ROR gamma counter-screen | Drosophila S2 Gal4-VP16 UAS-luciferase, luminescence, 20 h | Potency, µM (titrated, usually from 53.6 µM), for inactives: top-dose activity, negative = inhibition, most hits filed as inhibitors | hit rate 3.5% among 310,000 | AID 2546;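 also: Gal4-VP16 expression switched on by copper sulfate through the metallothionein promoter; potency is read from the fitted curve at half-maximal effect; nearly all actives have a fitted effect of over 50% in size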
# RORgamma inh – blocks mouse ROR gamma transcriptional activity; Potency, µM (highest dose often 53.6 µM), for the others: at the top dose activity change, negative = inhibition, actives largely listed as inhibitors; hit rate 5.4% among 310,000; Drosophila S2 Gal4-RORgamma UAS-luciferase reporter, 20 h; P51450; AID 2551; also: potency is read from the fitted curve at half-maximal effect; nearly all actives have a fitted effect of over 60% in size
# Target sequence (P51450 whole entry, looked up, the tested form may be a part): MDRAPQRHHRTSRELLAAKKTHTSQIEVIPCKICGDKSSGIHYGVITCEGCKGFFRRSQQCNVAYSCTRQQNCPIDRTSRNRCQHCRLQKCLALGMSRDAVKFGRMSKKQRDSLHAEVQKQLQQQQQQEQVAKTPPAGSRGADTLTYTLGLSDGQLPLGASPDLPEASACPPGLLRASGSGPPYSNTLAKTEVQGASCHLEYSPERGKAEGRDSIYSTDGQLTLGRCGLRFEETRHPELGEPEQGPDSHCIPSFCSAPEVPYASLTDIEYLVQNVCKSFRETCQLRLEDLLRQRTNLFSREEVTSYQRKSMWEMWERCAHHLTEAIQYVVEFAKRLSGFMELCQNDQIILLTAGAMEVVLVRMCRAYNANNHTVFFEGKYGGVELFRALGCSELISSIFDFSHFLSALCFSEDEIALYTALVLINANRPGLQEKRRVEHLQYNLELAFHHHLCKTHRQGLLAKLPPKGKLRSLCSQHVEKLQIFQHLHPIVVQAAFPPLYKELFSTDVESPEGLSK
#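 Luminescence from a UAS-regulated Photinus luciferase reporter in stably transfected Drosophila Schneider cells is measured; decreased signal marks ROR gamma inhibition. Fusion expression is induced by 700 uM copper sulfate for 20 hr.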
# IL1B secr inh – blocks inflammasome-driven IL-1 beta release; THP-1 LPS/ATP IL-1B secretion, AlphaLISA, 16 h; hits give low values; activity change, % at 57.5 µM; hit rate 4.7% among 360,000; AID 743279; in the data active = activity change below about -50%; inconclusive = mostly about -30% to -49%
#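 THP-1 cells pretreated 1 hr with compounds (up to 57.5 uM final), then stimulated with LPS (250 ng/mL final) plus ATP (1.25 mM final); secreted IL-1B measured by AlphaLISA after 16 hr, decreased signal indicating inhibition.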
# DT40 TDP1 CPT – DT40-hTDP1 cell growth loss with CPT; chicken DT40 Tdp1-/-;hTDP1 cells + 20 nM CPT, ATP luminescence, 48 h; Potency, µM (doses to about 46.2 µM), without a hit: at the highest dose activity change, negative = growth inhibition, most hits filed as inhibitors; hit rate 12% among 420,000; also: potency is read from the fitted curve at half-maximal effect; nearly all actives have a fitted effect of over 55% in size
#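 Chicken DT40 Tdp1-/- cells stably complemented with human TDP1 were seeded at 400 cells/well in medium containing 20 nM camptothecin, exposed to pin-transferred compounds, and grown at 37 °C for at least 48 hr. Viability was read as ATP luminescence.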
# An asterisk follows results filed as active; ? = inconclusive; . = no result shown; [ ] = remark or other dose. Hits are enriched below; roughly 18% of the tested compounds scored in any of these assays. Unless noted, calls follow the shape of the dose curve; as a rule, active = well fitted curve in the direction sought with a large enough effect; inconclusive = small, poorly fitted or top-dose-only effect, or another doubt; inactive = no such curve, though single readings can be large; an effect the other way counts as inactive or inconclusive. Unless noted, % is scaled to controls: 0 for no effect and ±100 for the full control effect.
SMILES,LDHA block,TDP1 cell noCPT,Gal4-VP16 FLuc,RORgamma inh,IL1B secr inh,DT40 TDP1 CPT
C#CCOCCOCCOCCNc1nc(N2CCN(C(=O)C(Cc3cc4ccccc4[nH]3)n3cc(C(N)C(C)CC)nn3)CC2)nc(N2CCN(C(=O)C(Cc3cc4ccccc4[nH]3)n3cc(C(N)C(C)CC)nn3)CC2)n1 (stereo not drawn),3,?,-14%,-3%,-27,16µM*
CCCCNc1nc2c(S(=O)(=O)c3ccc(Br)cc3)nnn2c2ccsc12,-8,3%,.,.,.,-12%
O=C(O)/C=C/c1ccc(Cl)c(Cl)c1,-1,.,.,.,.,.
Cc1ccc(C)c(-c2nnc(NC(=O)COc3ccccc3)o2)c1,-2,?,.,.,11,?
c1ccc(-c2cnc(-c3ccccn3)nn2)cc1,0,?,.,.,93,?
O=C(NNC(=O)c1csc(-c2cnccc2C(F)(F)F)n1)c1ccc(C(F)(F)F)cc1,1,16µM*,?,?,99,?
COc1cc2cnc(-c3ccsc3)c(-c3ccc(F)cc3)c2cc1OC,1,?,.,.,-14,?
CCCCOc1cccc(C(=O)NC(=S)Nc2cccc(C(F)(F)F)c2)c1,0,29µM*,2.8µM*,4.5µM*,-9,?
COc1ccc(CC(=O)N2CCc3cc(OC)c(OC)cc3C2COc2ccc(OC)cc2)cc1 (stereo not drawn),2,16µM*,.,.,.,?
Cc1ccc(OCc2nc(-c3ccc(C(=O)N4CCN(c5cccc(C(F)(F)F)c5)CC4)cc3)oc2C)cc1,-3,?,.,.,.,16µM*
Cc1ccc(CNCc2c(C(=O)O)c(C)n(Cc3c(C)cc(C)cc3C)c2C)cc1,1,.,.,.,.,.
COc1ccc(-c2cc(NC=O)c3ncc(-c4ccc(OC)c(OC)c4)n3c2)cc1,9,1µM*,.,.,-11,0.73µM*
COc1cccc(C(=O)Nc2ccc3oc(-c4cccc(OC)c4)nc3c2)c1,15,.,.,.,.,.
Cc1ccc2nc(-c3ccccc3)cc(C(=O)OCc3ccc(-c4ccccc4)cc3)c2c1,-2,.,.,.,.,.
COc1cc(OC)c(N(C)S(=O)(=O)c2cccc(C(=O)OCC(=O)NCc3ccco3)c2)cc1Cl,-8,?,1%,11%,0,?
CCN(CC(=O)Nc1ccc(OC)cc1)CC(=O)Nc1ccc(Br)cc1F,3,-22%,3%,22%,9,?
COc1ccc(S(=O)(=O)c2cnc3cc(OC)c(OC)cc3c2N2CCCC(C)C2)cc1 (stereo not drawn),5,?,.,.,.,?
COC(=O)c1cccc(C23CC4(C2)[C@H](CN(C)[C@@H]4c2ccccc2)C3c2ccccc2)c1 (stereo partly drawn),-2,23µM*,7%,28%,0,21µM*
O=C(Nc1cccc(C(F)(F)F)c1)Oc1ccc(Cl)c2cccnc12,12,18µM*,1µM*,0.5µM*,-102*,23µM*
Cc1nn(-c2nc(-c3ccc(F)cc3)cc(C(F)(F)F)n2)c(C)c1Cl,-4,18µM*,.,.,.,18µM*
CCC1=NN(C(=O)Cc2ccccc2)C(O)(c2ccncc2)C1 (stereo not drawn),-2,0%,?,0%,13,-3%
Cc1cc(C)c(NC(=O)COC(=O)c2cccc(O)c2)c(Cl)c1,0,.,.,.,.,.
Cc1ccc(/C=C/c2onc(C)c2S(=O)(=O)N2CCC(C(=O)Nc3ccc(Br)c(C)c3)CC2)cc1,-7,-23%,.,.,.,-26%
CC1Cc2ccccc2N1S(=O)(=O)c1cccc(C(=O)N2Cc3ccccc3CC2C(N)=O)c1 (stereo not drawn),1,8.2µM*,.,.,18,16µM*
Cc1ccccc1-c1nc2cc(NC(=O)c3ccco3)ccc2o1,-11,.,.,.,.,.
CC1CCCN(c2nc3ccccc3nc2NS(=O)(=O)c2ccc(Cl)cc2)C1 (stereo not drawn),14,.,.,.,.,.
CCOC(=O)Cc1c(C)nc2cc(-c3ccc(C(C)(C)C)cc3)nn2c1C,12,15µM*,.,.,.,?
CC(C)(C)c1cc(Cc2cc(C(C)(C)C)c(O)c(C(C)(C)C)c2)cc(C(C)(C)C)c1O,9,.,.,.,.,.
O=S(=O)(Nc1nc2ccccc2nc1N1CCc2ccccc2C1)c1ccc(Cl)cc1,2,?,?,33%[10 µM],-9,?
CNC(=O)c1ccc(CN2C(=O)C(C)=C(c3ccc(C)c(C)c3)S2(=O)=O)cc1,5,.,.,.,.,.
